Source: ChEMBL document CHEMBL3433997, “St. Jude Leishmania screening dataset” (2016)

target: Solute carrier family 2, facilitated glucose transporter member 1 (Homo sapiens) (UniProt P11166); assay: ST_JUDE_LEISH: Cytotoxicity at 2uM final concentration against transgenic Leishmania Mexicana promastigotes LmGLUT1 that are glucose transport deficient and complemented with the human glucose transporter GLUT1. Activity is measured by DNA content using SYBR green in vitro; format: functional
Sequence (P11166 whole entry): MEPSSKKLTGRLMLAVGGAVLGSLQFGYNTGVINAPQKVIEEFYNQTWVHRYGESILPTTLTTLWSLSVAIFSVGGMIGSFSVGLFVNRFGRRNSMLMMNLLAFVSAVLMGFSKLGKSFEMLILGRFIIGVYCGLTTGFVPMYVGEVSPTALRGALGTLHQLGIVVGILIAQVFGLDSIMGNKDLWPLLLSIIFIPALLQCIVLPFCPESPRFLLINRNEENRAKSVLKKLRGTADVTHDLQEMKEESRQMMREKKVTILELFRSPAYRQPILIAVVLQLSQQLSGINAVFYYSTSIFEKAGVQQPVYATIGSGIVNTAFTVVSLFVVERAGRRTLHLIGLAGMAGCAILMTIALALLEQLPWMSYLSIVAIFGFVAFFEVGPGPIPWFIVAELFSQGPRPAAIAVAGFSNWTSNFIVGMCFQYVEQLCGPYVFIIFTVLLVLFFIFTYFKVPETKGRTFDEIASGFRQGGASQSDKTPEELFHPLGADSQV

| Compound | inhibition [%] |
| --- | --- |
| COc1ccc(C(=O)N2CCc3cc4nccc(N5CCN6CCC[C@H]6C5)c4cc32)cc1 | 2.59 |
| CC(Nc1ccc2c(c1)CCC2)C(=O)Nc1cc(C(F)(F)F)ccc1N1CCOCC1 (centres undefined) | 14.7 |
| O=C(/C=C/c1ccc(Cl)cc1)NCCCCCN1CCN(C(=O)Nc2ccc(Cl)c(C(F)(F)F)c2)CC1 | 4.45 |
| COc1ccc(NC(=O)[C@H](Cc2ccccc2)Nc2cc(C)nc(NCCOc3ccccc3)n2)cc1 | 4.06 |
| COc1ccc(-c2ccc(NC(=O)c3ccc(Cl)cc3)cc2)cc1CN(C)CCO | 4.1 |
| N=C(NCc1ccccc1)Nc1nc(-c2ccc(OCCCn3ccnc3)cc2)cs1 | 29.9 |
| Cc1[nH]c(C)c(-c2ccc(-c3ccccc3Cl)nc2)c(=O)c1Br | 0.1 |
| COc1ccc2nccc([C@@H](O)CN3CCC(NCc4ccc5c(c4)NC(=O)C(C)(C)O5)CC3)c2c1 | 7.93 |
| CCCCCCCc1c(C)nc2ccccc2c1O | 6.82 |
| Cc1ccc(-c2nnc(Nc3ccc(OCC(N)=O)cc3)c3ccccc23)cc1S(=O)(=O)NCC1CCCO1 (centres undefined) | 1.11 |
| CCCCN(Cc1cnccc1-c1ccc(Br)cc1)c1ccc(C(O)(C(F)(F)F)C(F)(F)F)cc1 | 3.94 |
| COc1ccccc1-n1c(SCC(=O)Nc2ccccc2F)nc2cccnc21 | 2.95 |
| Cc1cccc2nc(-c3ccc(-c4cccc(CN5CCCC5CN)c4)cc3)[nH]c12 (centres undefined) | 1.08 |
| Cc1ccc(C(=O)Nc2ccc(Cl)c(N3CCN(CCc4ccccc4)CC3)c2)cc1 | 4.14 |
| COc1ccccc1Nc1nc(C)cc(NCc2ccc(-n3ccnc3)cc2)n1 | 8.92 |
| Cc1cccc2nc(-c3ccc(-c4cccc(NC(=O)Nc5ccc6c(c5)OCO6)c4)cc3)[nH]c12 | 2.61 |
| Cc1noc(C)c1-c1ccc2c(Nc3ccccc3C(C)(C)C)c(C(=O)NCc3ccccc3)cnc2c1 | 6.6 |
| COc1cccc(CN2CCCC(OC(c3ccccc3)c3ccccc3)C2)c1O (centres undefined) | 1 |
| O=[N+]([O-])c1ccc2nc(Nc3ccc(Cl)c(Cl)c3)c(Nc3ccc(Cl)c(Cl)c3)nc2c1 | 0.54 |
| O=c1cc(NCCCNCc2cccc(SC(F)(F)F)c2)[nH]c2ccccc12 | 3.33 |
| COc1ccc2nccc(N3CCC(NCCNCc4cc5c(cn4)OCCO5)C3)c2n1 (centres undefined) | 2.14 |
| CC(C)NCc1ccc(-c2cccc(NC(=O)c3cccc(Cl)c3)c2)cc1 | 17.7 |
| COc1ccc(NC(=O)Nc2ccc(-c3cccc(-c4nc5ccccc5[nH]4)c3)cc2)cc1 | 3 |
| Cc1cccc(C(=O)NC(NC(=S)Nc2ccc([N+](=O)[O-])cc2)C(Cl)(Cl)Cl)c1 (centres undefined) | 3.68 |

target: Hexose transporter 1 (Plasmodium falciparum) (UniProt O97467); assay: ST_JUDE_LEISH: Cytotoxicity at 2uM final concentration against transgenic Leishmania Mexicana promastigotes LmPfHT that are glucose transport deficient and complemented with the Plasmodium falciparum hexose transporter. Activity is measured by DNA content using SYBR green in vitro; format: functional

| Compound | inhibition [%] |
| --- | --- |
| COc1ccc(NC(=O)/C=C/c2ccccc2Cl)cc1OCCN1CCC(O)(c2ccc(Cl)c(C(F)(F)F)c2)CC1 | 8.47 |
| CC(C)NCc1ccc(-c2cccc(-c3nc4ccccc4[nH]3)c2)cc1 | 11.8 |
| CN1CCN(CCCN(Cc2ccc(-c3cccc(CNCc4ccc5c(c4)OCO5)c3)cc2)C(=O)NCCc2ccccc2)CC1 | 2.67 |
| O=C(Nc1cccc(Cl)c1Cl)N[C@H]1CCN(CCCCCNC(=O)C2CC2c2ccc(Cl)c(Cl)c2)C1 (some centres undefined) | 4.52 |
| CC(C)CNCc1cccc(-c2cccc(CN(CCCN3CCN(C)CC3)C(=O)CCC3CCCC3)c2)c1 | 3.07 |
| O=C(Nc1cccc(OC2CCN(Cc3ccccc3)CC2)c1)c1ccc([N+](=O)[O-])cc1 | 4.94 |
| CCc1cccc(OCCCON2C(=N)N=C(N)NC2(C)C)c1 | 9.83 |
| CCc1c(CCNCCCCCCNCCc2ccc(Br)cc2)ccc(OC)c1OC | 10.9 |
| CC(NCC(O)Cn1c2ccccc2c2ccccc21)c1ccccc1 (centres undefined) | 1.68 |
| O=C(N/C(=C/c1cccc([N+](=O)[O-])c1)c1nc2ccccc2[nH]1)c1cccc(Br)c1 | 1.64 |
| COc1ccc(-c2cccc(NC(=O)c3ccc(F)cc3)c2)cc1CN1CCCN(C)CC1 | 9.38 |
| CCn1c(SCc2ccc(F)cc2)nc2sc3c(c2c1=O)CCN(C)C3 | 1.32 |
| CCOc1ccc(C(=O)Nc2cc(Br)c3c(c2)CNCC3)cc1C#N | 5.03 |
| CCc1ccc(NC(=O)C=NNC(=N)N)cc1 | 1.46 |
| Clc1cc(Cl)cc(Nc2ccnc(Nc3cc(Cl)cc(Cl)c3)n2)c1 | 2.75 |
| COc1ccc2nccc([C@@H](O)CN3CCC(NCc4cc5ccc(Cl)cc5[nH]4)CC3)c2c1 | 12.1 |
| COc1ccc(C(=O)N2CCc3cc4nccc(N5CCN6CCC[C@H]6C5)c4cc32)cc1 | 3.64 |
| CC(Nc1ccc2c(c1)CCC2)C(=O)Nc1cc(C(F)(F)F)ccc1N1CCOCC1 (centres undefined) | 16.9 |
| O=C(/C=C/c1ccc(Cl)cc1)NCCCCCN1CCN(C(=O)Nc2ccc(Cl)c(C(F)(F)F)c2)CC1 | 5 |
| COc1ccc(NC(=O)[C@H](Cc2ccccc2)Nc2cc(C)nc(NCCOc3ccccc3)n2)cc1 | 2.78 |

| Compound | inhibition [%] |
| --- | --- |
| COc1ccc(-c2ccc(NC(=O)c3ccc(Cl)cc3)cc2)cc1CN(C)CCO | 3.45 |
| N=C(NCc1ccccc1)Nc1nc(-c2ccc(OCCCn3ccnc3)cc2)cs1 | 35.3 |
| Cc1[nH]c(C)c(-c2ccc(-c3ccccc3Cl)nc2)c(=O)c1Br | 1.48 |
| COc1ccc2nccc([C@@H](O)CN3CCC(NCc4ccc5c(c4)NC(=O)C(C)(C)O5)CC3)c2c1 | 8.24 |
| CCCCCCCc1c(C)nc2ccccc2c1O | 6.3 |
| Cc1ccc(-c2nnc(Nc3ccc(OCC(N)=O)cc3)c3ccccc23)cc1S(=O)(=O)NCC1CCCO1 (centres undefined) | 3.81 |
| CCCCN(Cc1cnccc1-c1ccc(Br)cc1)c1ccc(C(O)(C(F)(F)F)C(F)(F)F)cc1 | 3.75 |
| COc1ccccc1-n1c(SCC(=O)Nc2ccccc2F)nc2cccnc21 | 1.38 |
| Cc1cccc2nc(-c3ccc(-c4cccc(CN5CCCC5CN)c4)cc3)[nH]c12 (centres undefined) | 1.46 |
| Cc1ccc(C(=O)Nc2ccc(Cl)c(N3CCN(CCc4ccccc4)CC3)c2)cc1 | 8.02 |
| COc1ccccc1Nc1nc(C)cc(NCc2ccc(-n3ccnc3)cc2)n1 | 7.52 |
| Cc1cccc2nc(-c3ccc(-c4cccc(NC(=O)Nc5ccc6c(c5)OCO6)c4)cc3)[nH]c12 | 4.13 |
| Cc1noc(C)c1-c1ccc2c(Nc3ccccc3C(C)(C)C)c(C(=O)NCc3ccccc3)cnc2c1 | 7.11 |
| COc1cccc(CN2CCCC(OC(c3ccccc3)c3ccccc3)C2)c1O (centres undefined) | -1.82 |
| O=[N+]([O-])c1ccc2nc(Nc3ccc(Cl)c(Cl)c3)c(Nc3ccc(Cl)c(Cl)c3)nc2c1 | 1.45 |
| O=c1cc(NCCCNCc2cccc(SC(F)(F)F)c2)[nH]c2ccccc12 | 3.61 |
| COc1ccc2nccc(N3CCC(NCCNCc4cc5c(cn4)OCCO5)C3)c2n1 (centres undefined) | 2.64 |
| CC(C)NCc1ccc(-c2cccc(NC(=O)c3cccc(Cl)c3)c2)cc1 | 12.9 |
| COc1ccc(NC(=O)Nc2ccc(-c3cccc(-c4nc5ccccc5[nH]4)c3)cc2)cc1 | 3.12 |
| Cc1cccc(C(=O)NC(NC(=S)Nc2ccc([N+](=O)[O-])cc2)C(Cl)(Cl)Cl)c1 (centres undefined) | 3.52 |
